According to PubChem BioAssay (NCATS):
Inconclusive results are not listed. Values without a mark were called inactive. The source made the active and inactive calls. Calls come from the whole dose curve; as a rule, active = well fitted inhibition curve with a large enough effect; inconclusive = small, poorly fitted or top-dose-only effect; inactive = no such curve, though single readings can be large or run the other way.
Potency is the fitted concentration of half-maximal effect.

Test: NS1 protein of Zika virus - qHTS assay to identify small molecule inhibitors in human HEK 293 cells (AID 1347053); note: nearly all actives have a fitted effect of over 55% in size;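 for activity change, negative = inhibition: plate controls were infected untreated cells for no effect and uninfected cells for full effect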
Conditions: HEK293 ZIKV MR766 infection, NS1 TR-FRET, 24 h; series mostly up to 46.1 µM; activity change, negative = inhibition: at the top concentration
Procedure, shortened: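 Inhibition of NS1 expression was scored in HEK 293 cells given compound 1 h ahead of MR766 virus (MOI = 0.5). Following 24 h at 37 C, two anti-NS1 antibodies generated a TR-FRET signal, scaled between uninfected and infected controls.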
With `COc1nn(CSP(=S)(OC)OC)c(=O)s1` the “activity change, negative = inhibition” value was 6.51% [at 92.8 µM].
In the case of `O=C(Oc1ccc([N+](=O)[O-])cc1)N1CCN(Cc2cccc(Oc3ccccc3)c2)CC1`, the “activity change, negative = inhibition” value is reported as -17.9%.
With `C[C@]12CC[C@H]3[C@@H](CCC4=CC(=O)CC[C@@]43C)[C@H]1CC[C@H]2OC(=O)CCC1CCCC1` the “activity change, negative = inhibition” value was -3.21%.
For `CC(C)(O)C=CC(=O)[C@](C)(O)[C@H]1[C@H](O)C[C@]2(C)[C@@H]3CC=C4[C@@H](C=C(O)C(=O)C4(C)C)[C@]3(C)C(=O)C[C@@]12C`, the Potency was 3.32 µM (active).
For `c1cc2c(cc1[C@H]1OC[C@H]3[C@H]1CO[C@H]3c1ccc3c(c1)OCO3)OCO2`, the “activity change, negative = inhibition” value was 1.79%.
With `CC=C(C)C(=O)O[C@H]1C(C)=C2[C@@H]3OC(=O)[C@@](C)(O)[C@@]3(O)[C@@H](OC(=O)CCC)C[C@](C)(OC(C)=O)[C@@H]2[C@@H]1OC(=O)CCCCCCC` the Potency was 0.332 µM (active).
In the case of `O=C(O)CC[N+](=O)[O-]`, the “activity change, negative = inhibition” value is reported as -15.6%.
For `COc1ccc(CC2NCCc3cc(OC)c(OC)cc32)cc1OC` (stereo unspecified), the “activity change, negative = inhibition” value was -6.75%.
In the case of `C[C@@H]1CC[C@@]2(OC1)O[C@H]1C[C@H]3[C@@H]4CC=C5C[C@@H](O[C@@H]6O[C@H](CO)[C@@H](O[C@@H]7O[C@@H](C)[C@H](O)[C@@H](O)[C@@H]7O)[C@H](O)[C@@H]6O[C@@H]6O[C@@H](C)[C@H](O)[C@@H](O)[C@@H]6O)CC[C@]5(C)[C@@H]4CC[C@]3(C)[C@@H]1[C@H]2C`, the Potency is reported as 3.72 µM (active).
For `CC(N[C@H]1C[C@H]1c1ccccc1)c1ccc2c(c1)OCCO2` (stereo partly specified), the “activity change, negative = inhibition” value was 15.4%.
For `O=[N+]([O-])c1c(Cl)c(Cl)cc(Cl)c1Cl`, the “activity change, negative = inhibition” value was -8.43% [at 92.8 µM].
